Laboratory results reported in PubChem BioAssay AID2685 (National Center for Advancing Translational Sciences (NCATS), 2010).
In all, about 320,000 compounds went through this assay and about 2,100 (0.66%) were called active. About 53% were inconclusive and are not listed. Calls come from the whole dose curve; as a rule, active = well fitted inhibition curve with a large enough effect in the signal ratio, with a control signal flat (not every such curve was filed as active); inconclusive = small, poorly fitted or top-dose-only effect, or effect the other way, or a change in a side signal; inactive = flat fitted curve, though single readings scatter; the % refers to the signal ratio. This excerpt belongs to a sample that is enriched for actives.

Experiment: qHTS Assay for Lipid Storage Modulators in Drosophila S3 Cells;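 for cell number change: cells counted by Cell Tracker Red CMTPX staining in the red channel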; for lipid storage change, negative = inhibition: % is set by controls: 0 for no effect and ±100 for the full control effect
Details: BODIPY lipid droplet fluorescence, 18-24 h, cells fed with added oleic acid; cell number change: measured here: cell count max response; series mostly up to 46.1 µM; lipid storage change, negative = inhibition: at the top concentration
How it was run: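 Drosophila S3 cells loaded with oleic acid (400 uM, as added) and compounds at several concentrations; lipid droplets imaged by 488-nm laser-scanning cytometry, 500–530 nm intensity and object ratio to cell channel. Percent activity normalized to 20 uM Triacsin C.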
Potency is the fitted concentration of half-maximal effect.

Row | Compound | lipid storage change, negative = inhibition | cell number change [%] | Potency | outcome
1 | CC(=O)N=c1c(C#N)cc2c(=O)n3cccc(C)c3nc2n1CCCOC(C)C | 5.07% (inactive) | 13.1 | – | –
2 | O=C(NCc1ccccc1)c1onc(CSc2nc3ccccc3[nH]2)c1C(=O)NCc1ccccc1 | – | -26.6 | 14.6 µM (active) | –
3 | CCOC(=O)/C(N=O)=C(\O)C1CCN(C(=O)OCC)CC1 | -5.07% (inactive) | 1.9 | – | –
4 | COc1ccccc1/C=C/C1(C(=O)NC2CCCC2)CC(=O)N1c1ccc(F)cc1 (stereo not drawn) | -14.5% (inactive) | -14.3 | – | –
5 | CC(=O)Nc1cccc(C(=O)NC2CCCc3c2cnn3-c2ccc(C(C)(C)C)cc2)c1 (stereo not drawn) | -8.75% (inactive) | -22.8 | – | –
6 | O=C(O)c1ccccc1-c1ccccc1C(=O)Nc1cccc(-c2nc3ccccc3o2)c1 | 4.74% (inactive) | 14.5 | – | –
7 | COC(=O)c1c(NC(=O)CN2CCCC(C)C2)c2c(C)cccc2n1C (stereo not drawn) | – | -24.5 | 3.26 µM (active) | –
8 | c1ccc(C[n+]2c(-c3ccccc3)csc2Nc2ccccc2)cc1 | 1.38% (inactive) | -10.6 | – | –
9 | COc1ccc2c(c1)[C@H]1[C@H](CO2)[C@H](c2ccccc2)[C@]2(C)C(=O)Nc3ccccc3C(=O)N12 | – | -2.57 | – | inactive
10 | COC(=O)CNC(=O)C1CCN(S(=O)(=O)c2cnc[nH]2)CC1 | – | -7.96 | 0.326 µM (active) | –
11 | COc1ccc(NC(=O)C(c2ccc(OC)cc2)N(C)C(=O)Cc2cccs2)cc1 (stereo not drawn) | 19.6% (inactive) | 9.03 | – | –
12 | COc1ccc(S(=O)(=O)Nc2c(C)n(C)n(-c3ccccc3)c2=O)cc1Br | 16.7% (inactive) | -3.28 | – | –
13 | NC(=O)C(c1ccc(Cl)cc1)c1ncc(C(F)(F)F)cc1Cl (stereo not drawn) | 20.1% (inactive) | 6.15 | – | –
14 | COC(=O)C1C2C=CC3(CN(C(C)c4ccc(OC)cc4)C(=O)C13)O2 (stereo not drawn) | – | -5.31 | 16.4 µM (active) | –
15 | CCN(C(=O)CN1CCN(c2cccc(Cl)c2)CC1)c1c(N)n(Cc2ccccc2)c(=O)[nH]c1=O | 8.94% (inactive) | -10 | – | –
16 | O=C(NC1CCCC1)C(c1ccc(Cl)cc1)N(C(=O)c1csnn1)C1CC1 (stereo not drawn) | -21.7% (inactive) | 12.1 | – | –
17 | CCC(C)NC(=O)CN1C(=O)C(CC)Sc2ccccc21 (stereo not drawn) | -2.81% (inactive) | -9.92 | – | –
18 | CC(=O)Nc1c(O)nc(SCC(=O)N2CCCCC2)[nH]c1=O | 14.1% (inactive) | -10.1 | – | –
19 | CCNC(=O)n1nccc1C(C)Oc1ccccc1 (stereo not drawn) | 7.19% (inactive) | 17.8 | – | –
20 | Cc1ccc(NC2CCCN(C(=O)c3ccoc3)C2)cc1C (stereo not drawn) | -3.71% (inactive) | -11.9 | – | –
21 | CN(C)S(=O)(=O)c1ccc(N2CCCC2)c(C(=O)Nc2ccc(C(N)=O)cc2)c1 | 16.1% (inactive) | – | – | –
22 | O=C(C1=C[C@@H](C2CC2)C[C@@H](OCc2ccc(CO)cc2)O1)N1CCOCC1 | – | -6.29 | – | inactive
23 | Cc1ccc(S(=O)(=O)N2CCN(C(=O)c3nn(C(C)C)c(=O)c4ccccc34)CC2)cc1C | – | – | – | inactive
24 | Cc1c2ccccc2nc2c(F)c(NCCO)c(F)c(F)c12 | -22.8% (inactive) | -2.87 | – | –

Row | Compound | lipid storage change, negative = inhibition | cell number change [%] | Potency | outcome
25 | COc1ccc(-n2c(=S)[nH]c3cc(C(=O)NCc4ccccc4)ccc3c2=O)c(OC)c1 | – | 8.56 | – | inactive
26 | O=C(NCCCNC(=O)c1ccccc1Br)c1ccccc1Br | -4.06% (inactive) | -12.7 | – | –
27 | COc1cccc(NC(=O)Nc2ccc3c(c2)nc(C)n3C)c1 | – | -12.3 | – | inactive
28 | O=C(/C=C/c1cccc([N+](=O)[O-])c1)Nc1ccc(NC(=O)c2cccs2)cc1 | 5.47% (inactive) | 5.37 | – | –
29 | COc1ccc(N2CCN(S(=O)(=O)c3ccc(-c4cc(C)no4)s3)CC2)cc1 | – | – | 23.1 µM (active) | –
30 | Cc1nc(C)c(C(=O)OCC(=O)Nc2cccc(C)c2C)s1 | – | -21.3 | 16.4 µM (active) | –
31 | CCCn1nc(C(=O)N2CCc3ccccc3C2)c2ccccc2c1=O | 4.01% (inactive) | -8.58 | – | –
32 | CCN(CC)N=Nc1ccc(S(N)(=O)=O)cc1 | 14.8% (inactive) | -10.8 | – | –
33 | Cc1ccc(-c2nc(CN3CCCCC3)cc(CN3CCCCC3)c2O)cc1 | – | 4.96 | – | inactive
34 | CCC1CN(C(=O)N2CCC(C(=O)NCCc3ccccc3OC)CC2)c2ccccc2O1 (stereo not drawn) | – | 13.3 | 6.51 µM (active) | –
35 | CC(Sc1ccc2ccccc2c1)C(=O)NC(N)=O (stereo not drawn) | -6.27% (inactive) | 22.5 | – | –
36 | O=C(NC1CCCC1)C1CCCN1C(=O)Oc1ccccc1 (stereo not drawn) | -6.65% (inactive) | -16.7 | – | –
37 | COC(=O)c1c(NC(=O)CN2C(=O)NC3(CCC(C)CC3)C2=O)sc2c1CCC2 (stereo not drawn) | 20.5% (inactive) | -11.8 | – | –
38 | CCC(OC(=O)c1cccs1)C(=O)NCc1ccc(C)cc1 (stereo not drawn) | – | -0.108 | – | inactive
39 | Cc1c2ccccc2nc2c(F)c(N(C)C)c(F)c(F)c12 | -15.5% (inactive) | -4.76 | – | –
40 | Cc1ccccc1CSc1nnc(NC(=O)Cc2cccs2)s1 | 18.3% (inactive) | 0.934 | – | –
41 | COc1ccc(NC2CCCN(C(=O)CN3C(=O)c4ccccc4C3=O)C2)cc1OC (stereo not drawn) | – | -13.7 | 18.4 µM (active) | –
42 | CN1CCC(N2CCCC(C(=O)O)C2)CC1 (stereo not drawn) | – | 6.8 | 6.51 µM (active) | –
43 | Cc1noc(C)c1COc1ccccc1C(=O)N(C)Cc1ccc(F)cc1 | 19.1% [at 0.0737 µM] (inactive) | -12.5 | – | –
44 | Cc1cccc(NC(=O)CCC(=O)N2CCOCC2)n1 | 6.69% (inactive) | -0.208 | – | –
45 | O=C(OCCCN=C1NS(=O)(=O)c2ccccc21)c1ccc(F)cc1 | 19.4% (inactive) | -17.4 | – | –
46 | O=C(CN1CCN(S(=O)(=O)c2ccccc2)CC1)NCCc1ccccc1 | 0.573% (inactive) | 12.2 | – | –
47 | COc1cccc(CNC(=O)CCCCCn2c(=S)[nH]c3ccc(N4CCOCC4)cc3c2=O)c1 | -0.41% (inactive) | 4.01 | – | –
48 | CCn1cc(SCC(=O)NCC2CCCO2)c2ccccc21 (stereo not drawn) | -5.87% (inactive) | -11.7 | – | –
